Measured values: PubChem BioAssay (NCI)
This is part of a sample that, as a whole, favours compounds with a hit. Of some 83,000 tested, about 20% had one in any assay.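 Cell lines were cultured in 96-well plates, exposed to a single compound concentration, and assessed for percent growth 48 hours later.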 Active and inactive are the calls of the source. The calls were made as follows: active = growth percent below 10; inactive = the rest.

Columns and labels:
Test in all cases: NCI-60 one-dose screen, 48 h (100 = growth as untreated, 0 = no growth, -100 = all killed)
Settings in all cases: 10 µM unless noted
HCT-15 colon = test system: HCT-15 colon
HT29 colon = test system: HT29 colon
SNB-75 CNS = test system: SNB-75 CNS
SNB-19 CNS = test system: SNB-19 CNS
U251 CNS = test system: U251 CNS
PC-3 prostate = test system: PC-3 prostate
SK-MEL-5 melanoma = test system: SK-MEL-5 melanoma
UACC-62 melanoma = test system: UACC-62 melanoma
LOX IMVI melanoma = test system: LOX IMVI melanoma
SK-MEL-28 melanoma = test system: SK-MEL-28 melanoma
SK-MEL-2 melanoma = test system: SK-MEL-2 melanoma
EKVX NSCLC = test system: EKVX NSCLC
SN12C renal = test system: SN12C renal
UO-31 renal = test system: UO-31 renal
TK-10 renal = test system: TK-10 renal
ACHN renal = test system: ACHN renal
CAKI-1 renal = test system: CAKI-1 renal
A498 renal = test system: A498 renal
CCRF-CEM leukemia = test system: CCRF-CEM leukemia
MOLT-4 leukemia = test system: MOLT-4 leukemia

Measured: growth

CC(C)c1nc2ccccc2n1CC(=O)N/N=C/c1cccc(O)c1
inactive: HCT-15 colon 104% | HT29 colon 104% | SNB-75 CNS 94.1% | SNB-19 CNS 91.8% | U251 CNS 103% | PC-3 prostate 87.9% | SK-MEL-5 melanoma 100% | UACC-62 melanoma 86.3% | LOX IMVI melanoma 99.6% | SK-MEL-28 melanoma 97.2% | SK-MEL-2 melanoma 107% | EKVX NSCLC 105% | SN12C renal 94.1% | UO-31 renal 80.2% | TK-10 renal 93.5% | ACHN renal 95.7% | CAKI-1 renal 101% | A498 renal 88% | CCRF-CEM leukemia 94.9% | MOLT-4 leukemia 91.9%

COc1cccc(N2CCN(c3ncnc4cc[nH]c34)CC2)c1
active: SK-MEL-5 melanoma -0.321%
inactive: HCT-15 colon 83% | HT29 colon 73.2% | SNB-75 CNS 84% | SNB-19 CNS 66.2% | U251 CNS 66.9% | PC-3 prostate 53% | UACC-62 melanoma 58.8% | LOX IMVI melanoma 51.6% | SK-MEL-28 melanoma 80.8% | SK-MEL-2 melanoma 64.7% | EKVX NSCLC 50.1% | SN12C renal 85.5% | UO-31 renal 65% | TK-10 renal 52.8% | ACHN renal 59.6% | CAKI-1 renal 71.6% | A498 renal 41.3% | CCRF-CEM leukemia 60.9% | MOLT-4 leukemia 29.6%

CCN1CCN(Cc2ccc(NC(=O)Nc3ccc(-n4ccc5c(NC(=O)c6ccccc6)nccc54)cc3)cc2C(F)(F)F)CC1
inactive: PC-3 prostate 54.6% | UACC-62 melanoma 41.3% | EKVX NSCLC 87.4% | SN12C renal 58.3% | TK-10 renal 25.5% | CAKI-1 renal 47.3% | A498 renal 105%
active: HCT-15 colon -6.13% | HT29 colon -35.3% | SNB-75 CNS -88.2% | SNB-19 CNS -14% | U251 CNS -75.8% | SK-MEL-5 melanoma -97.6% | LOX IMVI melanoma -84.5% | SK-MEL-28 melanoma -96.7% | SK-MEL-2 melanoma -31.5% | UO-31 renal -48.6% | ACHN renal -46.3% | MOLT-4 leukemia -32.8%

O=S(=O)(Nc1ccc2ccccc2c1)N1CCCCC1
active: SK-MEL-2 melanoma 8.41%
inactive: HCT-15 colon 40.6% | HT29 colon 40.9% | SNB-75 CNS 52% | SNB-19 CNS 90.2% | U251 CNS 57.2% | PC-3 prostate 61% | SK-MEL-5 melanoma 59.8% | UACC-62 melanoma 56% | LOX IMVI melanoma 51.8% | SK-MEL-28 melanoma 73.6% | EKVX NSCLC 81% | SN12C renal 81.9% | UO-31 renal 25% | TK-10 renal 86.8% | ACHN renal 63.7% | CAKI-1 renal 44% | A498 renal 27% | MOLT-4 leukemia 64.5%

CC(C)(CCc1ccccn1)C(=O)CCCc1ccccn1
inactive: HCT-15 colon 108% | HT29 colon 97% | SNB-75 CNS 102% | SNB-19 CNS 94% | U251 CNS 100% | PC-3 prostate 89% | SK-MEL-5 melanoma 104% | UACC-62 melanoma 89.8% | LOX IMVI melanoma 94.2% | SK-MEL-28 melanoma 115% | SK-MEL-2 melanoma 98.7% | EKVX NSCLC 105% | SN12C renal 94.8% | UO-31 renal 85.9% | TK-10 renal 97% | ACHN renal 97.4% | CAKI-1 renal 98% | A498 renal 96.3% | CCRF-CEM leukemia 84.8% | MOLT-4 leukemia 101%

NC(=S)N1N=C(c2ccc(Cl)cc2)CC1c1cc2ccccc2[nH]c1=O (stereo not drawn)
inactive: HCT-15 colon 104% | HT29 colon 95.3% | SNB-75 CNS 106% | SNB-19 CNS 101% | U251 CNS 107% | PC-3 prostate 87.5% | SK-MEL-5 melanoma 107% | UACC-62 melanoma 97.7% | LOX IMVI melanoma 105% | SK-MEL-28 melanoma 115% | SK-MEL-2 melanoma 103% | EKVX NSCLC 109% | SN12C renal 104% | UO-31 renal 82.7% | TK-10 renal 109% | ACHN renal 107% | CAKI-1 renal 114% | A498 renal 89.5% | MOLT-4 leukemia 72.5%

S=C(Nc1ccc(Cl)cc1)Nc1ccc(Cl)cc1 (tested in a mixture with another compound)
inactive: SNB-75 CNS 16.8% | SNB-19 CNS 24.7% | UACC-62 melanoma 13.8% | SK-MEL-28 melanoma 25.8% | SN12C renal 11.1% | MOLT-4 leukemia 15.3%
active: HCT-15 colon 9.22% | HT29 colon 1.05% | U251 CNS -36.6% | PC-3 prostate 3.81% | SK-MEL-5 melanoma -61.3% | LOX IMVI melanoma 5.65% | SK-MEL-2 melanoma -32.7% | EKVX NSCLC -4.98% | UO-31 renal -5.47% | TK-10 renal 1.45% | ACHN renal 3.54% | CAKI-1 renal -20.3% | A498 renal -8.63%

C=CCN(CC#N)CC=C
inactive: HCT-15 colon 116% | HT29 colon 94.5% | SNB-75 CNS 96.2% | SNB-19 CNS 109% | U251 CNS 100% | PC-3 prostate 91% | SK-MEL-5 melanoma 94.9% | UACC-62 melanoma 102% | LOX IMVI melanoma 101% | SK-MEL-28 melanoma 104% | SK-MEL-2 melanoma 117% | EKVX NSCLC 100% | SN12C renal 102% | UO-31 renal 92.4% | TK-10 renal 103% | ACHN renal 109% | CAKI-1 renal 107% | A498 renal 112% | MOLT-4 leukemia 102%

CC(C)(C)c1ccc(OC(=O)Nc2ccccc2)cc1
inactive: HCT-15 colon 104% | HT29 colon 101% | SNB-75 CNS 106% | SNB-19 CNS 109% | U251 CNS 101% | PC-3 prostate 96.3% | SK-MEL-5 melanoma 104% | UACC-62 melanoma 110% | LOX IMVI melanoma 102% | SK-MEL-28 melanoma 122% | SK-MEL-2 melanoma 103% | EKVX NSCLC 111% | SN12C renal 100% | UO-31 renal 87% | TK-10 renal 98.7% | ACHN renal 102% | CAKI-1 renal 104% | A498 renal 97.7% | CCRF-CEM leukemia 87.1% | MOLT-4 leukemia 56.6%

Nc1cc(C(=O)O)cc(C(=O)O)c1
inactive: HCT-15 colon 111% | HT29 colon 97.2% | SNB-75 CNS 99.2% | SNB-19 CNS 111% | U251 CNS 108% | PC-3 prostate 96.8% | SK-MEL-5 melanoma 108% | UACC-62 melanoma 104% | LOX IMVI melanoma 115% | SK-MEL-28 melanoma 115% | SK-MEL-2 melanoma 89.6% | EKVX NSCLC 105% | SN12C renal 96.3% | UO-31 renal 84.8% | TK-10 renal 101% | ACHN renal 109% | CAKI-1 renal 104% | A498 renal 98% | MOLT-4 leukemia 90.1%

CC(=O)O[C@@H]1CC2C(C)(C)CCCC2(C)C2=C1C(=O)C(C(C)C)=CC2=O (stereo partly drawn)
inactive: SNB-19 CNS 20.9% | PC-3 prostate 12% | LOX IMVI melanoma 10.6% | EKVX NSCLC 10.8% | TK-10 renal 18.6% | CCRF-CEM leukemia 14%
active: HCT-15 colon -8% | HT29 colon 0.85% | SNB-75 CNS -11.8% | U251 CNS 3.62% | SK-MEL-5 melanoma -93.3% | UACC-62 melanoma -64.4% | SK-MEL-28 melanoma -16.8% | SK-MEL-2 melanoma -47.9% | SN12C renal 7.47% | UO-31 renal -94.1% | ACHN renal -70.2% | CAKI-1 renal -3.95% | A498 renal -63.3% | MOLT-4 leukemia 9.69%

CS(=O)(=O)c1ccc(Cl)c([N+](=O)[O-])c1
active: UO-31 renal 5.92% | CAKI-1 renal -88.3%
inactive: HCT-15 colon 99.4% | HT29 colon 94.7% | SNB-75 CNS 114% | SNB-19 CNS 105% | U251 CNS 109% | PC-3 prostate 77.8% | SK-MEL-5 melanoma 106% | UACC-62 melanoma 112% | LOX IMVI melanoma 88.2% | SK-MEL-28 melanoma 127% | SK-MEL-2 melanoma 99.8% | EKVX NSCLC 104% | SN12C renal 107% | TK-10 renal 108% | ACHN renal 108% | A498 renal 106% | MOLT-4 leukemia 53.2%
